# Reference: paper PMC7819943, “Rice protein-binding microarrays: a tool to detect cis-acting elements near promoter regions in rice”
# The full ranking holds about 39,000 sequences; the median of “fluorescence intensity (a.u.)” is about 4,300, and the highest 2% start at about 39,000. The entries come from a sample that favours the highest values as a whole.
# Target: T1, OsSMF1 (Oryza sativa, UniProt Q6ZLB0 1-436)
# T1 sequence: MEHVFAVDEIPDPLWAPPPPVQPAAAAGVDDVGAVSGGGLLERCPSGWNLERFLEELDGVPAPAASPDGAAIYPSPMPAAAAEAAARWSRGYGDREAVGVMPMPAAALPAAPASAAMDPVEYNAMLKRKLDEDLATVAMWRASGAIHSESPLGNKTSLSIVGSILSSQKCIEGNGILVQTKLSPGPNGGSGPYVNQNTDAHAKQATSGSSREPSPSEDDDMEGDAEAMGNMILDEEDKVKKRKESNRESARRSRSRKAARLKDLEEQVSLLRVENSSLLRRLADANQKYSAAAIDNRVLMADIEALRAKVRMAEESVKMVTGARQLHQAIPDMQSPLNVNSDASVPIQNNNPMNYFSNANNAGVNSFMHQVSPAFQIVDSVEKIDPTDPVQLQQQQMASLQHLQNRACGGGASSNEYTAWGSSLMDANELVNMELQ
# Test: protein-binding microarray (RPBM); PBS, 2% BSA, 51.3 ng/ul salmon testes DNA, 50 uM zinc acetate, 200 nM TF, 25 C, 1 h; high values mean tight binding
# Conditions: protein: recombinant; tags: N-terminal polyhistidine and DsRed monomer fusion (pET32a); chain copies: 2; label: CyDye5-dUTP incorporated in the synthesized complementary strand; 3' TTTTT single-stranded linker to array surface; dsDNA, one strand shown
# Summary of the method: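 Binding signal here means per-feature fluorescence intensity in arbitrary units. The values were read on an Axon 4000B scanner after a custom Agilent array, double-stranded by primer extension with Cy5-dUTP, was incubated with 200 nM protein at 25 °C for 1 h in PBS with 2% BSA, salmon testes DNA and 50 µM zinc acetate, then washed. The proteins were transcription factors with an N-terminal polyhistidine tag and DsRed, expressed in E. coli BL21-CodonPlus and purified on Ni–NTA.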
row,Sequence,binding signal
1,TTTCGCCATTTCCGACAATGTACTTCACCACTGATCTGAACGGAGTCACCTAGTGCAG,64900 fluorescence intensity (a.u.)
2,GAAACGATGGTTTGAGTACTGACTTGGCAATGCTGGTCATCGGAGTCACCTAGTGCAG,6280 fluorescence intensity (a.u.)
3,TGCAGCAGGAGATCGATCGATCGATCGATCCAACCGAATGCGGAGTCACCTAGTGCAG,3260 fluorescence intensity (a.u.)
4,ACGTCCACGAGTCCATGTCATGACACACCCCAAGTTGCTGCGGAGTCACCTAGTGCAG,5510 fluorescence intensity (a.u.)
5,TTAAGGTGTGTTTAGTTCCACGTCAAAATTAGAAGTTTGACGGAGTCACCTAGTGCAG,7090 fluorescence intensity (a.u.)
6,TGATACATTACTCAAGGAAACAGTCACACAGTCTATCACGCGGAGTCACCTAGTGCAG,3200 fluorescence intensity (a.u.)
7,AATATAGTGTTGTTTGGTACTATATCGAGTTGGATTAGTTCGGAGTCACCTAGTGCAG,3190 fluorescence intensity (a.u.)
8,CCCGCCGCGCCGCGTCCCGGCCACCGCGCCGCCCGCCGCGCGGAGTCACCTAGTGCAG,4250 fluorescence intensity (a.u.)
9,AACAAAAGTTGTTTTGACTCACGCGGTGGCTGTTGTCTGTCGGAGTCACCTAGTGCAG,6340 fluorescence intensity (a.u.)
10,TTTTGACCCGGTTTTAGCCTACGTGACGGCTAAGTCAGCGCGGAGTCACCTAGTGCAG,4480 fluorescence intensity (a.u.)
11,GATTGCAGCCGCCGCCTGCGTCGGTCCAGTCACCATTGGCCGGAGTCACCTAGTGCAG,6870 fluorescence intensity (a.u.)
12,AAAGAGATTATGCGGATATGCCCTTGCAAACCGGGGCAGTCGGAGTCACCTAGTGCAG,49900 fluorescence intensity (a.u.)
13,GAATAGCTGCTTGTTAACTAGGGATTAGAGGTGGGGTTTTCGGAGTCACCTAGTGCAG,17400 fluorescence intensity (a.u.)
14,TCTAACCCCGCCTGCAGATCCGCTCCATCGATTCCCTCCCCGGAGTCACCTAGTGCAG,31700 fluorescence intensity (a.u.)
15,TGCTACATAAGTGACACGTCAACACCACGTTGTATAAAGACGGAGTCACCTAGTGCAG,53700 fluorescence intensity (a.u.)
16,CGGAAAAGAAAGCCATGGAAGAAATGACGCAAGCAGCGGACGGAGTCACCTAGTGCAG,4230 fluorescence intensity (a.u.)
17,CTAAAACTCAACATATAAACATGCCACCTCATCATCTATACGGAGTCACCTAGTGCAG,7400 fluorescence intensity (a.u.)
18,TATCATTTGTCAAACACACCCATATCCCATTTGCCAATCACGGAGTCACCTAGTGCAG,3890 fluorescence intensity (a.u.)
19,TGGCAAATCTCATCAGCAACAGGGACCTCTTGGTGTGACTCGGAGTCACCTAGTGCAG,4290 fluorescence intensity (a.u.)
20,TTGAAACGTAACACTTGATATATGTATACATTATCCAACCCGGAGTCACCTAGTGCAG,3150 fluorescence intensity (a.u.)
21,TTCCATCCAGAGTGCGTCACGAACGCGCCAGTCGCCCGGTCGGAGTCACCTAGTGCAG,3990 fluorescence intensity (a.u.)
22,TTTAGAATACTGCTCATACGTCAGTAACAAAGTCACACGACGGAGTCACCTAGTGCAG,3880 fluorescence intensity (a.u.)
23,AGGTAATGTATCATAAAACTATAGATTTAACACTAAATTTCGGAGTCACCTAGTGCAG,53000 fluorescence intensity (a.u.)
